rCAG binder – binders of r(CAG) RNA repeats, primary screen, biochemical, fluorescence; r(CAG) RNA repeat, TO-PRO-1 dye displacement fluorescence; inhibition, % at 3 µM; hit rate 1.3% among 370,000; AID 651821, 2012;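 active means inhibition above the plate cutoff, the mean of all test compounds on that plate plus 3 SD, cut at about 35% in these data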;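 further: higher means more dye released from RNA so lower well fluorescence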
ALR H2O2 inh – inhibitors of human ALR sulfhydryl oxidase, primary screen, biochemical, H2O2 detection, HRP-luminol luminescence, single point; hit rate 3.8% among 290,000; inhibition, % (concentration not given with the values); AID 485317, 2010; FAD-linked sulfhydryl oxidase ALR (Homo sapiens), P55789; purified ALR, DTT oxidation;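 active means mean replicate inhibition above about 79%, with every replicate also reaching it, limit read from the data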
Target sequence (P55789 whole entry, looked up): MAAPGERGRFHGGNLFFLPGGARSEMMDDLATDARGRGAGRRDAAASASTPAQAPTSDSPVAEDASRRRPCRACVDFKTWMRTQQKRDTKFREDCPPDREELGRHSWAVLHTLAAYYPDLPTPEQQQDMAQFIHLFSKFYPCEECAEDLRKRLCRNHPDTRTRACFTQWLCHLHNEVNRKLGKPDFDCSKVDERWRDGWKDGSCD
ABHD5-PLIN5 inh – ABHD5-PLIN5 interaction inhibitors, primary screen, cell lysate, split luciferase complementation, luminescence. Split G. princeps luciferase complementation, 4 h. inhibition, % at 4 µM. hit rate 0.78% among 360,000;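 active means inhibition above the mean inhibition across every tested compound plus 3 SD, cut at about 22% in these data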
PRMT1 FP inh – PRMT1 methyltransferase inhibitors, primary screen, biochemical, fluorescence polarization | inhibition, % at 2.79 µM | Protein arginine N-methyltransferase 1 (Homo sapiens), Q99873 | hit rate 1.3% among 370,000 | recombinant PRMT1, activity-based probe fluorescence polarization;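 active means inhibition above about 21% made by adding two undisclosed values, limit read from the data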
LANA-H2B inh – blockers of LANA interaction with H2A/H2B – biochemical, FP readout, HTS, primary screen | cell-free LANA-H2A/H2B peptide, fluorescence polarization | hit rate 0.6% among 320,000 | inhibition, % (no concentration beside the values); in the data active means inhibition mostly above about 10%, no sharp cut-off; inactive means mostly below about 6.7%
Rtt109 Vps75 – inhibitors of C. albicans Rtt109/Vps75 HAT, primary screen, biochemical, ThioGlo CoA-SH fluorescence, plate reader; Histone acetyltransferase RTT109 (Candida albicans (strain SC5314 / ATCC MYA-2876)), …; purified Rtt109/Vps75, 4 h; inhibition, % at 34.9 µM; hit rate 0.16% among 330,000; AID 540336, 2011;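 active means inhibition of at least 50% in every replicate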
Target sequence (Q5AAJ8 whole entry, looked up): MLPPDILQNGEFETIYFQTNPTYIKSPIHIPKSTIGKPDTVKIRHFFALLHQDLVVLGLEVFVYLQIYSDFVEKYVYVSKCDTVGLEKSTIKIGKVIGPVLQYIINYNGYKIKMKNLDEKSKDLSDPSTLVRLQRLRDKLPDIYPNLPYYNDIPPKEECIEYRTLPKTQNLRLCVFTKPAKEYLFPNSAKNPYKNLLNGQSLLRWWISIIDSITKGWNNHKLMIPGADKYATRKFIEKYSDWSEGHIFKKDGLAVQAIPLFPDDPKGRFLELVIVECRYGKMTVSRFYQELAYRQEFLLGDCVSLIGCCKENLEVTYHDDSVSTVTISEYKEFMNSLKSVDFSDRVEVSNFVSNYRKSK
A number is an active result; ! = not confirmed by another sample. Most compounds without a hit are left out; they make up all but 5.9% or so of the library.

`COc1cc(/C=C2\CCCc3c2nc2ccccc2c3C(=O)O)cc(OC)c1O` gave rCAG binder inactive, ALR H2O2 inh 99, ABHD5-PLIN5 inh inactive, PRMT1 FP inh inactive, LANA-H2B inh inactive and Rtt109 Vps75 inactive.
Cc1oc2c(c1C(=O)c1ccccc1)C(=O)C(=O)c1ccccc1-2 was read as rCAG binder inactive, ALR H2O2 inh inactive, ABHD5-PLIN5 inh inactive, PRMT1 FP inh inactive, LANA-H2B inh inactive and Rtt109 Vps75 inactive.
`CCCNC(=O)C1(C)CCN(C(=O)c2ccc(OC)cc2OC)C1` (stereo not given) gave rCAG binder inactive, ABHD5-PLIN5 inh inactive and PRMT1 FP inh inactive.
For NC(=O)c1c(NC(=S)Nc2ccccc2)sc2c1CCCC2 the results were rCAG binder inactive, ALR H2O2 inh inactive, ABHD5-PLIN5 inh inactive, PRMT1 FP inh inactive, LANA-H2B inh inactive and Rtt109 Vps75 inactive.
Screening CNC(=S)NN(c1ccccc1)c1ccccc1 returned ALR H2O2 inh 95, ABHD5-PLIN5 inh inactive, LANA-H2B inh inactive and Rtt109 Vps75 inactive.
Screening CCc1ccc2cccc3c2c1N=CN3C returned rCAG binder inactive, ALR H2O2 inh 100, ABHD5-PLIN5 inh inactive, PRMT1 FP inh inactive, LANA-H2B inh inactive and Rtt109 Vps75 inactive.
For CC(=O)N1CCC(c2c[nH]c3ccccc23)CC1 the results were rCAG binder inactive, ALR H2O2 inh 96, ABHD5-PLIN5 inh inactive, PRMT1 FP inh inactive, LANA-H2B inh inactive and Rtt109 Vps75 inactive.
For CN1CCN(c2ccc(Cl)cc2NC(=O)/C=C/c2cccc(F)c2)CC1 the results were rCAG binder inactive, ALR H2O2 inh inactive, ABHD5-PLIN5 inh 22.1, PRMT1 FP inh inactive, LANA-H2B inh inactive and Rtt109 Vps75 inactive.
COc1ccc(OCCNC(=O)c2ccc3nc(C)c(N(C)C(=O)CCc4ccccc4)n3c2)cc1 was read as rCAG binder inactive, ABHD5-PLIN5 inh inactive and PRMT1 FP inh inactive.
COc1ccccc1N1CCN(C(=O)CCn2c(=O)[nH]c3ccsc3c2=O)CC1 was read as rCAG binder inactive, ALR H2O2 inh inactive, ABHD5-PLIN5 inh inactive, PRMT1 FP inh inactive, LANA-H2B inh inactive and Rtt109 Vps75 inactive.
`COC(=O)[C@]12C=CCN1[C@H](c1ccc(Cl)cc1)c1c(c3ccccc3n1S(=O)(=O)c1ccc(C)cc1)C2` gave rCAG binder inactive and PRMT1 FP inh inactive.
Screening C[C@@H]1CN([C@@H](C)CO)C(=O)CCCn2cc(nn2)CO[C@H]1CN(C)C(=O)c1ccncc1 returned rCAG binder inactive and PRMT1 FP inh inactive.
O=C(c1ccco1)N1CCCC(Nc2ccc3c(c2)OCCO3)C1 (stereo not given) was read as rCAG binder inactive, ALR H2O2 inh 98.5, ABHD5-PLIN5 inh inactive, PRMT1 FP inh inactive, LANA-H2B inh inactive and Rtt109 Vps75 inactive.
COc1cc(/C=N/N=C/c2c[nH]c(=O)c(C#N)c2Nc2ccccc2)ccc1O was read as ALR H2O2 inh 78 and LANA-H2B inh inactive.
CC1(C(=O)NS(=O)(=O)c2cccc(C#N)c2)CCN1C(=O)Cc1ccc(Cl)cc1Cl (stereo not given) was read as rCAG binder inactive, ABHD5-PLIN5 inh inactive and PRMT1 FP inh inactive.
For CCCNC(=S)Nc1ccc(Nc2ccccc2)cc1 the results were rCAG binder inactive, ALR H2O2 inh 98.8, ABHD5-PLIN5 inh inactive, PRMT1 FP inh inactive, LANA-H2B inh inactive and Rtt109 Vps75 inactive.
For COC(=O)[C@@]1(Cc2ccc(F)cc2)[C@H]2c3cc(C(=O)N(C)C)n(Cc4ccc(C)o4)c3C[C@H]2CN1C(=O)c1ccccc1 the results were rCAG binder inactive, ABHD5-PLIN5 inh inactive and PRMT1 FP inh 22.0.
`O=C(C(=O)N1CCC(CNS(=O)(=O)Cc2ccccc2)CC1)c1cccs1` gave rCAG binder inactive and PRMT1 FP inh inactive.
For N#Cc1ccc(S(=O)(=O)N2CCc3[nH]c4ccc(F)cc4c3C2)cc1 the results were rCAG binder inactive, ALR H2O2 inh inactive, ABHD5-PLIN5 inh inactive, PRMT1 FP inh inactive, LANA-H2B inh inactive and Rtt109 Vps75 53.6.
Screening Cc1ccccc1Nc1nnc(SCC2CCCCO2)s1 (stereo not given) returned rCAG binder inactive, ALR H2O2 inh inactive, ABHD5-PLIN5 inh inactive, PRMT1 FP inh inactive, LANA-H2B inh inactive and Rtt109 Vps75 51.
Screening CC(Oc1ccc(Br)cc1)C(=O)NNC(=O)CCN1CCN(c2ccccc2)CC1 (stereo not given) returned rCAG binder inactive, ALR H2O2 inh 95.2, ABHD5-PLIN5 inh inactive, PRMT1 FP inh inactive, LANA-H2B inh inactive and Rtt109 Vps75 inactive.
Screening O=C(O)CC(SCC(=O)Nc1ccccc1)C(=O)O (stereo not given) returned rCAG binder inactive, ALR H2O2 inh inactive, ABHD5-PLIN5 inh inactive, PRMT1 FP inh inactive, LANA-H2B inh inactive and Rtt109 Vps75 inactive.
`O=C(O)CSC1CC(=O)N(c2cccc(Cl)c2)C1=O` (stereo not given) gave rCAG binder inactive, ALR H2O2 inh inactive, ABHD5-PLIN5 inh inactive, PRMT1 FP inh inactive, LANA-H2B inh inactive and Rtt109 Vps75 inactive.
Screening CCc1oc2ccccc2c1C(=O)CCN1CCCCC1 returned rCAG binder inactive, ALR H2O2 inh 97, ABHD5-PLIN5 inh inactive, PRMT1 FP inh inactive, LANA-H2B inh inactive and Rtt109 Vps75 inactive.
O=C(NCC1COc2ccccc2O1)c1ccc(NC(=O)C(Cl)Cl)cc1 (stereo not given) was read as rCAG binder inactive and PRMT1 FP inh inactive.
For O=C(Nc1ccccc1F)c1ccc(Cn2cc(Cl)cn2)cc1 the results were rCAG binder inactive, ALR H2O2 inh 100, ABHD5-PLIN5 inh inactive, PRMT1 FP inh inactive, LANA-H2B inh inactive and Rtt109 Vps75 inactive.
`C#CCN1CC(N(C)CCOC(=O)c2ccc([N+](=O)[O-])cc2)CS1(=O)=O` (stereo not given) gave rCAG binder inactive and PRMT1 FP inh inactive.
CCN(CC)S(=O)(=O)c1ccc(NC(=O)c2cc(-c3ccccc3)nc3ccccc23)cc1 was read as rCAG binder inactive, ALR H2O2 inh inactive, ABHD5-PLIN5 inh inactive, PRMT1 FP inh inactive, LANA-H2B inh inactive and Rtt109 Vps75 inactive.
COCCCNC(=O)C[C@H]1C[C@@]2(C(=O)OC)C(=C[C@H](C(C)(C)C)O[C@@H]2C)N(Cc2ccco2)C1=O was read as rCAG binder inactive and PRMT1 FP inh inactive.
`COc1ccc(CNC(=O)C2CCCN(c3nc4ccccc4o3)C2)c(OC)c1` (stereo not given) gave ALR H2O2 inh inactive, ABHD5-PLIN5 inh inactive, LANA-H2B inh inactive and Rtt109 Vps75 inactive.
`Cc1ccc(N(C(=O)c2ccc(Br)o2)C2C=CS(=O)(=O)C2)cc1` (stereo not given) gave rCAG binder inactive, ALR H2O2 inh 77.4, ABHD5-PLIN5 inh inactive, PRMT1 FP inh inactive, LANA-H2B inh inactive and Rtt109 Vps75 inactive.

Source: PubChem
